Rows were chosen to be rich in hits. Some 21% of all compounds tested hit in one or more screens of this group.
Pf growth 96h: Primary qHTS for delayed death inhibitors of the malarial parasite plastid, 96 hour incubation. Potency, µM (series often up to 28.7 µM), for inactives: top-dose activity change, negative = inhibition, most hits filed as inhibitors. P. falciparum luciferase reporter growth, 96 h. 6.9% of 320,000 active; note: potency is the fitted concentration of half-maximal effect; % is set by controls: 0 for no effect and ±100 for the full control effect
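Cell-based qHTS: luciferase-tagged P. falciparum in erythrocytes (2% hematocrit, 0.05% parasitemia final) incubated with compounds for 96 hours, 37 C, 5% CO2; luciferase detection reagent then added and luminescence measured.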
Pf growth 48h: Primary qHTS for delayed death inhibitors of the malarial parasite plastid, 48 hour incubation. 5.9% of 310,000 active. AID 504832, 2011. Potency, µM (titrated, usually from 28.7 µM), without a hit: top-dose activity change, negative = inhibition, hits mostly inhibitors. P. falciparum luciferase growth in erythrocytes, 48 h; note: potency is the fitted concentration of half-maximal effect; % is set by controls: 0 for no effect and ±100 for the full control effect
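Firefly luciferase activity from engineered P. falciparum reports growth; inhibitors lower the luminescent signal. Cultures contained 2% hematocrit erythrocytes at 0.1% final parasitemia.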
Cycloheximide cs: Cycloheximide Counterscreen for Small Molecule Inhibitors of Shiga Toxin; cell reporter, cycloheximide protein synthesis inhibition counterscreen; max response, %; 12% of 300,000 active; in the data active = max response mostly above about 13%, no sharp cut-off; inactive = mostly below about 14%; note: read at 38.3 µM for the half of the compounds with a filed dose; 0% is about no effect
NS1 inh: qHTS Assay for Inhibitors of Influenza NS1 Protein Function | Potency, µM (top dose mostly 46.1 µM), for inactives: at the highest dose activity, positive = more growth | 0.4% of 270,000 active | AID 2326, 2010; calls by dose curve; note: potency is the fitted concentration of half-maximal effect; actives are rising curves; nearly all actives have a fitted effect of over 50% in size
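In this qHTS, NS1 from influenza A is expressed in budding yeast, where it slows growth. Cells are switched from glucose to 2% galactose medium (pH 6.0, -URA), treated with compound, and growth recovery is read at OD600.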
Shiga toxin inh: A qHTS for Small Molecule Inhibitors of Shiga Toxin; Vero cells, Shiga toxin protein synthesis inhibition reporter; inhibition, % at 38.7 µM; 9.2% of 290,000 active; AID 2315, 2010; in the data active = inhibition mostly above about 28%, no sharp cut-off; inactive = mostly below about 43%; note: 0% is about no effect
FBPA Giardia inh: qHTS Assay for Inhibitors of Fructose-1,6-bisphosphate Aldolase from Giardia Lamblia; purified Giardia FBPA; Potency, µM (titrated, usually from 59.6 µM), for inactives: top-dose activity, negative = inhibition, actives largely listed as inhibitors; 0.71% of 290,000 active; note: potency is the fitted concentration of half-maximal effect; % is set by controls: 0 for no effect and ±100 for the full control effect; nearly all actives have a fitted effect of over 55% in size
Target sequence (A8B2U2 whole entry, looked up): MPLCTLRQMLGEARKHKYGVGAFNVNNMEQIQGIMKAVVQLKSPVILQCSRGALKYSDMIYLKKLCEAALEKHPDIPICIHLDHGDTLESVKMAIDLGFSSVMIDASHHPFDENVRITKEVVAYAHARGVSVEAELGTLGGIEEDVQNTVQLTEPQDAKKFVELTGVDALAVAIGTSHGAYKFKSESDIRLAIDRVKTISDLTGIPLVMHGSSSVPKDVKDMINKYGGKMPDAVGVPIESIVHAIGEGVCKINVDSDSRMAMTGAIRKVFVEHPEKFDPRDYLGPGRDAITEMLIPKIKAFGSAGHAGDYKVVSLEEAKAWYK
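Giardia FBPA (40 nM reagent) was preincubated 10 min at RT with compound (up to 57.5 uM final), then substrate plus GAPDH/TPI/NAD/arsenate coupling system with diaphorase/resazurin was added; resorufin fluorescence (525/598 nm) was read after 20 min.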
Numbers without * were called inactive; u = inconclusive; x = no result given; [ ] = remark or other dose. Unless noted, calls come from the whole dose curve; as a rule, active = well fitted curve in the direction sought with a large enough effect; inconclusive = small, poorly fitted or top-dose-only effect, or another doubt; inactive = no such curve, though single readings can be large; an effect the other way counts as inactive or inconclusive.

SMILES	Pf growth 96h	Pf growth 48h	Cycloheximide cs	NS1 inh	Shiga toxin inh	FBPA Giardia inh
COc1ccc(N2C(=O)c3ccc(NC(C)=O)cc3C2=O)cc1	3%	25%	8	4%	-6	-2%
COC(=O)c1ccc(N2CCN(c3ccccc3)CC2)c(N)c1	63%	35%	16*	1%	36	0%
O=C(C(=O)N1CCCCC1)c1c(-c2ccccc2)[nH]c2ccccc12	u	-11%[0.00184 µM]	-1	-1%	-15	-4%
O=C(NCCO)c1ccccc1O	x	7%	-7	u	0	1%
CCc1ccc(C(=O)NNC(=O)CN2C(=O)NC(CC)(c3ccccc3)C2=O)cc1 (stereo not drawn)	15%	18%	x	x	x	x
COc1ccc(F)cc1S(=O)(=O)Nc1ccncc1	-21%	-7%	-2	14%	x	7%
Cc1cc(-c2ccc(C(C)C)c(S(=O)(=O)NCc3ccco3)c2)on1	u	-19%	30*	-18%	34*	10%
O=C(/C=C/c1ccccc1)Nc1ccc(N2CCCCC2)cc1	-5%	8%	26*	9%	31	-12%
O=C(O)COCC(=O)N1CCc2c([nH]c3ccccc23)C1C(F)(F)F (stereo not drawn)	52%	-2%	-1	0%	-3	16%
CSc1nc(NCC(C)O)c2c3c(sc2n1)CN(C)CC3 (stereo not drawn)	6.6µM*	u	-2	0%	-7	u
CCC(=O)N1CCc2cc(S(=O)(=O)N3CCN(C(=O)c4ccco4)CC3)ccc21	-14%	u	6	-5%	14	-3%
COc1ccc(C2C(C(=O)OC3CCCCC3)=C(C)Nc3nnnn32)c(OC)c1OC (stereo not drawn)	5%	9.3µM*	-2	-17%	1	5%
Cn1c(=O)n(/N=C/c2ccccc2)c2ccccc21	84%	65%	13	14%	45*	-4%
Cc1cc(C)c(S(=O)(=O)Nc2ccccc2C(=O)OCC(=O)NCc2ccccc2)c(C)c1	-1%	u	-4	x	-7	0%
CCn1nnc(NC(=O)Cc2ccc(Cl)cc2)n1	62%	4%	8	-3%	27	1%
C=CCN1C(=O)CN=C1Nc1ccc(F)cc1	u	10µM*	-1	-6%	-1	-6%
COc1ccc(/C=N/N2CCOCC2)cc1O	31%	32%	28*	23%	48*	-1%
Cc1ccc(C)c(NC(=O)CCN2CC(C)CC(C)C2)c1 (stereo not drawn)	u	4%	-2	-4%	x	-1%
CCN1C(=O)/C(=C/c2nc3ccccc3c(=O)n2-c2ccc(C)cc2)c2ccccc21	u	u	16	8%	10	1%
Cc1ccnc(Nc2nc(-c3ccc(Cl)cc3)cs2)c1	-28%	145%	38*	19%	42*	4%
O=C(O)c1ccc(N/N=C/c2ccncc2)cc1	34%	173%	25*	-2%	35*	4µM*
Cc1cc[n+](CC(=O)c2ccc(NC(=O)c3ccccc3)cc2)c2ccccc12	u	1.7µM*	9	-1%	11	-9%
O=C(OCC(=O)N1CCCC1=O)c1cc2ccccc2o1	-8%	0%	x	x	x	x
O=C(C1CCCN(c2nnc(-n3cccc3)s2)C1)N1CCC2(CC1)OCCO2 (stereo not drawn)	-26%	u	8	3%	8	-1%
Cc1n[nH]c(=S)n1/N=C/c1ccc(OCc2ccc(Cl)cc2Cl)cc1	u	40%	39*	-28%	79*	-1%
SMILES	Pf growth 96h	Pf growth 48h	Cycloheximide cs	NS1 inh	Shiga toxin inh	FBPA Giardia inh
CCOC(=O)COc1cc(-n2c(=S)[nH]c3ccccc3c2=O)c(Cl)cc1Cl	-1%	u	-6	x	7	-11%
CC(Sc1nnc(-c2cccnc2)o1)C(=O)NC1CCCCC1 (stereo not drawn)	-28%	-20%	x	x	x	x
O=C(O)c1ccc(OC2CSC2)cc1	6%	-2%	17	-81%	-18	10%
Cc1ccccc1C(=O)OCc1nnc(-c2ccc(Cl)cc2)o1	39%	19%	25*	x	45*	5%
CCOc1ccc(-c2cc(C(=O)NCCCN3CCOCC3)c3ccccc3n2)cc1	u	-5%	23*	-8%	40	x
CCCN1CCC(=O)N(CCSc2ccc(C)cc2)CC1	52%	76%	38*	-8%	53*	6%

High-throughput results from PubChem BioAssay.
